Hits are enriched below; roughly 1.2% of the tested compounds scored in any of these assays.
RGS7-Gao: human RGS7-Galphao interaction regulation; P09471; Multiplexed bead flow cytometry, RGS7-Galphao binding; actives lie on both sides; binding response (% of control), % at 10 µM; 0.35% of 220,000 active; AID 1439; in the data active = binding response below about 49% or above about 150%; inconclusive = no clear call, values can overlap the other calls; inactive = in between;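 also: fluorescent Galphao held in activated GDP-AlF4 state binding bead-coupled RGS7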
Target sequence (P09471 whole entry, looked up): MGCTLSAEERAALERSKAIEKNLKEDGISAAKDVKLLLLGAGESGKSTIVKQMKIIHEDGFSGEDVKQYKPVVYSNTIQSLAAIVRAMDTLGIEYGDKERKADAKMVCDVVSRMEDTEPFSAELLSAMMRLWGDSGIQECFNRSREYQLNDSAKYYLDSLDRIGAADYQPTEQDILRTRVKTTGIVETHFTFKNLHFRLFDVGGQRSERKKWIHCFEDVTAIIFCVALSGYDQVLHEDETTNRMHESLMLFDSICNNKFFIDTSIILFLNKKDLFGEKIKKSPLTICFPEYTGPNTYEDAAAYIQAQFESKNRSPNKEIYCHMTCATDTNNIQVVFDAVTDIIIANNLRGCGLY
Avidin bead fluor: compound fluoresces at 488/530 nm on avidin beads | 0.38% of 220,000 active | fluorescence (KMESF) at 10 µM | compound fluorescence 488/530 nm, flow cytometry; stronger effect = higher value | AID 1775; in the data active = fluorescence above about 47
RGS16-Gao: modulates binding between human RGS16 and Galphao | AID 1441 | bead-based flow cytometry RGS16-Galphao binding, fluorescence; actives lie on both sides | binding response (% of control), % at 10 µM | O15492+P09471 | 0.38% of 220,000 active; call rule not given here;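 also: Galphao activated by GDP with aluminum fluoride before binding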
Target sequence (O15492 whole entry, looked up): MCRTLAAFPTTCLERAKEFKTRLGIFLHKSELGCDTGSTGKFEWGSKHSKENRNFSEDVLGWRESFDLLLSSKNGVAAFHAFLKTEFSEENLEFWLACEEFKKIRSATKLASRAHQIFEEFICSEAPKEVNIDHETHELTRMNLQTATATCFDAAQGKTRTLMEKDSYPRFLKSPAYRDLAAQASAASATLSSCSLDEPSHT
Target sequence (P09471 whole entry, looked up): as the sequence (P09471 whole entry, looked up) above
RGS4-Gao reg: human RGS4-Galphao interaction regulation; binding response (% of control), % at 10 µM; AID 1415; P09471; 0.33% of 220,000 active; Multiplexed bead flow cytometry, RGS4-Galphao binding; actives lie on both sides; in the data active = binding response below about 49% or above about 150%; inactive = in between;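 also: fluorescent Galphao activated with aluminum fluoride binding bead-coupled RGS4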
GSH fluor: GSH bead compound fluorescence profile. GSH beads flow cytometry, compound fluorescence 488/530 nm; stronger effect = higher value. fluorescence (KMESF) at 10 µM. 0.25% of 190,000 active. AID 1776; in the data active = fluorescence above about 89;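 also: glutathione beads carrying GST-tagged Bcl family fusion proteins plus one bare bead set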
RGS8-Gao: regulators of human RGS8-Galphao interaction; multiplexed bead flow cytometry, RGS8-Galphao binding; actives lie on both sides; 0.34% of 220,000 active; response (percent of control binding), % at 10 µM; P09471; in the data active = response below about 60% or above about 140%; inactive = in between;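 also: Galphao activated as the GDP aluminium fluoride complex binding bead-coupled RGS8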
Of the large screens only hits and unclear results are named; the others gave an inactive call; ! = not active in a repeat; [ ] = dose if it differs, or a comment.

CCOc1ccc(N2C(=O)CC(Sc3nc(C)cc(C)n3)C2=O)cc1 (stereo unspecified)	none
Cc1ccc(-c2nc(-c3cccnc3)no2)cc1	Avidin bead fluor 56
CCN(CC)CCNc1nc(-c2ccco2)c2c(c1C#N)CC(C)(C)OC2	Avidin bead fluor 48
COc1ccc(-c2cc(C#N)nc(N3CCNCC3)n2)cc1	Avidin bead fluor 49
O=C1C(c2ccnc3ccccc23)=C(O)c2ccccc21	GSH fluor 128
CCc1nc2sc(C)c(C)c2c(=O)n1CCO	Avidin bead fluor 52
O=C(c1cccs1)N1CCN(CCCc2ccccc2)CC1	GSH fluor 263
CC(=O)Cc1nsc(NC(=O)c2ccc(-c3cccc(C(F)(F)F)c3)o2)n1	Avidin bead fluor 53
COc1ccc(-c2cc3ccccc3oc2=O)cc1NC(=O)c1ccc(Br)o1	Avidin bead fluor 47
COc1ccnc(Oc2ccccc2)c1C(=O)N/C=N/OCc1ccccc1F	none
N#Cc1cccc(NC(=O)CC2CCCCC2)c1	GSH fluor 260
O=C(CN1CCC(NC(=O)c2ccccc2Cl)CC1)NCc1ccco1	none
COc1ccc(NC(=O)Cn2cnc3sc(C)c(S(=O)(=O)N4CCOCC4)c3c2=O)c(OC)c1	none
CCCC(=O)Nc1nc(C)c(-c2csc(Nc3cc(OC)ccc3OC)n2)s1	Avidin bead fluor 80
C=C(C)c1cccc(C(C)(C)NC(=O)N2CCN(CC)CC2)c1	none
O=C1CSC(c2cccnc2)N1Cc1ccc(Cl)cc1Cl (stereo unspecified)	RGS7-Gao inconclusive (no result: GSH fluor)
O=C(COC(=O)c1ccccc1)NCc1cccs1	none
Cc1ccc(C(=O)OCCn2cc(C#N)c(=O)[nH]c2=O)cc1	none
CCOC(=O)c1[nH]c(C)c(C(=O)Nc2ccc(C)c(Cl)c2)c1C	Avidin bead fluor 62
O=C1NC(Cc2c[nH]c3ccccc23)C(=O)N1Cc1ccc(CN2C(=O)NC(Cc3c[nH]c4ccccc34)C2=O)cc1 (stereo unspecified)	none
CC1CN=C(N(C(=S)Nc2ccccc2)c2cccc(C(F)(F)F)c2)S1 (stereo unspecified)	RGS7-Gao inconclusive (no result: GSH fluor)
O=C(N/N=C/c1ccc(-c2ccc(S(=O)(=O)Nc3ncccn3)cc2)o1)c1cc2ccccc2cc1O	Avidin bead fluor 50
CC(=O)Nc1ccc(S(=O)(=O)N2CCSC2c2ccc(Cl)cc2)cc1 (stereo unspecified)	GSH fluor 265
CCN(C(=O)c1cnc(OC)cc1C(F)(F)F)c1ccc(Cl)cc1Cl	RGS7-Gao inconclusive (no result: GSH fluor)
OC(CSc1ccccc1Cl)CN1CCN(c2ccccc2F)CC1 (stereo unspecified)	Avidin bead fluor 89
COc1cc(OC)cc(C(=O)NC2=NCCS2)c1	none
Cc1ccsc1/C=N/n1c(-c2cc(-c3ccccc3)n[nH]2)n[nH]c1=S	RGS7-Gao inconclusive (no result: GSH fluor)
O=C(CS(=O)Cc1ccccc1Cl)Nc1ccccc1Cl (stereo unspecified)	none
N#CC(/C(=N/S(=O)(=O)c1cccs1)c1ccccc1)c1nc2ccccc2[nH]1 (stereo unspecified)	none
O=C(Nc1ccccc1)Nc1ccccn1	RGS7-Gao inconclusive, Avidin bead fluor 68!
CCOc1cc(NC(=S)NCCOC)c(OCC)cc1NC(=O)c1ccco1	none
CC(=O)Nc1nonc1-c1nc2ccccc2n1CC1CC1	Avidin bead fluor 57
CCCc1cc(-c2nc(-c3ccc(Cl)cc3)cs2)ccn1	none
Cc1ccc2c(c1)nnn2C1CCN(CC(=O)NNC(=O)c2ccco2)CC1	none
NC(=O)c1ccc(NC(=O)COC(=O)/C=C/c2ccc3c(c2)OCO3)cc1	RGS7-Gao inconclusive (no result: GSH fluor)
CCCCCOC(=O)CSc1n[nH]c(=O)[nH]c1=O	GSH fluor 273
Cc1ccc(NC2=C(NCCO)C(=O)c3ccccc3C2=O)cc1	Avidin bead fluor 49
CCSc1nnc(NC(=O)CSc2nc3c(c(=O)n2-c2ccccc2)SCC3)s1	GSH fluor 147
CCCCOc1ccc(C2=NNC(=O)CC2)cc1	none
O=C(COc1ccccc1)NC(=S)Nc1ccc(Br)cn1	RGS7-Gao inconclusive (no result: GSH fluor)
CCOc1ccc(N2C(=O)CC(NCCNc3ccc(C(=O)c4cccs4)cc3)C2=O)cc1 (stereo unspecified)	none
Cc1ccccc1N/C(SCc1ccc(Cl)cc1)=C(/C#N)C(=O)NCc1ccco1	Avidin bead fluor 115
O=C(Nc1ccc(Cc2ccncc2)cc1)c1ccc(S(=O)(=O)N2CCCC2)cc1	none
CCOC(=O)c1cc(-c2cccs2)nc2c1c(C)nn2-c1ccccn1	none
Cc1cc(=O)oc(C)c1C(=O)NCCCN1CCN(c2ccccc2F)CC1	none
O=C(CC(Nc1ccccc1)C(=O)O)c1ccccc1 (stereo unspecified)	GSH fluor 259
C/C=C\C(=O)Nc1cccc(C2=NOC3(C2)C[C@@H](C(N)=O)N(C(=O)c2ccc(OC)cc2)C3)c1 (stereo partly specified)	RGS7-Gao inconclusive (no result: GSH fluor)
CCOC(=O)/C(C#N)=C(\O)c1ccc(NC(=O)c2ccc([N+](=O)[O-])cc2)cc1	RGS7-Gao inconclusive, Avidin bead fluor 59 (no result: GSH fluor)
Cc1cnc(NC(=O)CSc2nnc(-c3cccs3)n2C)s1	GSH fluor 269
COc1ccc(Cc2noc(CN(C)CCN3CCc4ccccc4C3)n2)cc1OC	none
Cc1nnc(NC(=O)CSc2ccc3nnc(-c4cccnc4)n3n2)s1	none
NS(=O)(=O)c1ccc(NC(=O)c2ccc(-c3ccccc3)cc2)cc1	none
COc1cc(-c2nc3oc4ccccc4c(=O)c3c(=O)n2Cc2ccco2)cc(OC)c1OC	Avidin bead fluor 49
CCOc1cccc(C(=O)Nc2cccc(-c3nnc(-c4ccc(C)cc4)o3)c2)c1	RGS4-Gao reg 151[activator]
Cc1nn(-c2ccc(F)cc2)c(Cl)c1/C=C/C(=O)OCC(=O)Nc1c(F)c(F)c(F)c(F)c1F	none
COc1cccc(CN2CCN(C(=S)NCc3ccc(Cl)cc3)CC2)c1	none
CC(Oc1ccc(Cl)cc1Cl)c1nc(-c2ccc(NC(=O)c3ccncc3)cc2)no1 (stereo unspecified)	GSH fluor 97

Compound activity: PubChem BioAssay, NMMLSC
